{"source": "PubChem BioAssay AID1259309", "about": "(ICCB-Longwood Screening Facility, Harvard Medical School, 2017)", "note": "Where “and” joins values, the source holds several entries; their conditions need not be identical. Identical values can stand only once. Out of some 330,000 compounds screened, about 1,800 (0.55%) were called active. The sample as a whole holds a higher share of actives than the screen did. Values without a mark were called inactive. No stated cut-off is given here; in the data, active means growth inhibition above about 68%; inactive means the rest."}
{"assay": "growth inhibition of ugtP-null S. aureus, primary screen, RN4220 ugtP deletion, OD600 (AID 1259309);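 further: plate controls were untreated wells for no effect and antibiotic for full effect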", "settings": "16 h, active compounds read high"}
{"smiles": "CCOC(=O)c1ccc(NC(=O)c2nc[nH]c2C(=O)NC(Cc2ccccc2)C(=O)OC(C)(C)C)cc1", "note": "(stereo not given)", "growth inhibition": "-22.8%"}
{"smiles": "CCCCC1CC1C(NC(=O)c1cccs1)c1ccc(C(F)(F)F)cc1", "note": "(stereo not given)", "growth inhibition": "3.18%"}
{"smiles": "COC(=O)NN=Cc1cc(Br)ccc1OCc1ccccc1", "growth inhibition": "20.2%"}
{"smiles": "N#C/C(=C/c1ccc(Cl)cc1)NC(=O)c1ccccc1", "growth inhibition": "-7.93%"}
{"smiles": "CCOc1ccc(-c2c(C(=O)NN=C(C)c3ccccc3OC)nnn2-c2nonc2N)cc1", "growth inhibition": "7.28%"}
{"smiles": "O=C(Nc1ccccc1)C1CC=CC2CCN(Cc3ccc(Cl)c(Cl)c3)C(=O)C21", "note": "(stereo not given)", "growth inhibition": "2.24%"}
{"smiles": "Clc1cc(-c2ccc(C=Nn3cnnc3)o2)ccc1Br", "growth inhibition": "-3.77%"}
{"smiles": "Cc1cc(C(=O)CCl)c(C)n1CC1COc2ccccc2O1", "note": "(stereo not given)", "growth inhibition": "90.8% (active)"}
{"smiles": "CC(=NNC(=O)c1nnn(-c2nonc2N)c1-c1cccs1)c1ccc(O)cc1", "growth inhibition": "-2.71%"}
{"smiles": "Cc1ccsc1C(=O)OCC(=O)c1cc(C)n(CC2CCCO2)c1C", "note": "(stereo not given)", "growth inhibition": "0.578%"}
{"smiles": "CC[C@@]12C(=O)N(c3cccc(F)c3)C(=O)N1C(c1ccc(Br)cc1)C1C(=O)N(C(C)(C)C)C(=O)C12", "note": "(stereo not given in full)", "growth inhibition": "-3.27%"}
{"smiles": "Oc1ccc(C=NNc2cccc3cccnc23)c(O)c1", "growth inhibition": "3.39%"}
{"smiles": "O=C(CSc1nc2ccccc2n1Cc1ccc(Cl)cc1)NN=Cc1ccccc1C(=O)O", "growth inhibition": "0.317%"}
{"smiles": "CSCCC(NC(=O)c1ccc(Cl)cc1Cl)C(=O)NNC(=O)c1csc(N2CCOCC2)n1", "note": "(stereo not given)", "growth inhibition": "6.67%"}
{"smiles": "CSc1sccc1C=NNC(=O)c1ccncc1", "growth inhibition": "-0.193%"}
{"smiles": "CCOc1cc(C=NNC(=O)c2cccc(S(=O)(=O)N3CCOCC3)c2)ccc1OCC(=O)N(C)C", "growth inhibition": "7.71%"}
{"smiles": "O=C(CN1CCCCC1)Nc1ccc(Br)cc1C(=O)c1ccccc1Cl", "growth inhibition": "88.6% (active)"}
{"smiles": "CCc1ccc2c(c1)C1(NN=C(c3ccccc3)S1)C(=O)N2", "note": "(stereo not given)", "growth inhibition": "95.8% (active)"}
{"smiles": "CN1CCSC1=CC=C1C(=O)N(C)C(=S)N1C", "growth inhibition": "-5.24%"}
{"smiles": "CC(=O)NC(Cc1ccccc1)C(=O)NC1CCN(c2ncccc2[N+](=O)[O-])CC1", "note": "(stereo not given)", "growth inhibition": "7.02%"}
{"smiles": "C=C[C@]1(C)CC(OC(=O)CSCCN(CC)CC)[C@]2(C)C(C)CC[C@]3(CCC(=O)C32)C(C)C1O", "note": "(stereo not given in full)", "growth inhibition": "99.9% (active) and 100% (active)"}
{"smiles": "O=C(Cn1nc2ccccc2n1)NN=Cc1cc(Cl)cc([N+](=O)[O-])c1O", "growth inhibition": "2.61%"}
{"smiles": "Cc1ccc(OCC(=O)NCCCNC(=O)c2ccco2)cc1C", "growth inhibition": "-2.8%"}
{"smiles": "COc1ccc(Cl)cc1NC(=O)CN(C)C(=O)CNC(=O)C12CC3CC(CC(C3)C1)C2", "growth inhibition": "-1.84%"}
{"smiles": "CCCCC(O)(CCCC)C(=O)NN=C(C)c1ccc(Cl)cc1", "growth inhibition": "-3.08%"}
{"smiles": "NC(=O)CC1NC(=O)C(CCC(=O)O)NC(=O)c2cc([N+](=O)[O-])cc(I)c2NCCCC(C(N)=O)NC1=O", "note": "(stereo not given)", "growth inhibition": "5.02%"}
{"smiles": "COc1ccc(CC(=O)NCC(=O)NN=Cc2ccc(C)o2)cc1", "growth inhibition": "8.44%"}
{"smiles": "Cc1ccc(O)c(-c2cc(C(=O)Nc3c(C)n(C)n(-c4ccccc4)c3=O)[nH]n2)c1", "growth inhibition": "2.72%"}
{"smiles": "CCOC(=O)C1(CCOc2ccccc2)CCN(Cc2cc(OC)c(O)cc2Cl)CC1", "growth inhibition": "4.94%"}
{"smiles": "Cc1ccnc2nc(C(=O)Nc3nnc(-c4ccccc4)o3)nn12", "growth inhibition": "12.9%"}
{"smiles": "CCOc1cc(C=NNC(=O)C(O)(c2ccccc2)c2ccccc2)ccc1OC(=O)c1ccco1", "growth inhibition": "0.814%"}
{"smiles": "O=C(/C=C/c1ccc([N+](=O)[O-])o1)NNC(=O)c1ccc(F)cc1", "growth inhibition": "98.7% (active)"}
{"smiles": "Cc1nc2c(cnn2-c2ccccc2)c(=O)n1N=Cc1ccccc1", "growth inhibition": "6.82%"}
{"smiles": "O=c1[nH]ncc(NN=Cc2cccnc2)c1Cl", "growth inhibition": "8.44%"}
{"smiles": "Cc1ccc(C(=O)NCC(=O)NN=Cc2cccs2)cc1[N+](=O)[O-]", "growth inhibition": "4.96%"}
{"smiles": "Cc1cccc(NC(=S)Nc2ccc(Cl)c(Cl)c2)c1", "growth inhibition": "98.9% (active)"}
{"smiles": "CCN(CC(=O)Nc1ccc(OC)cc1)C(=O)CSCc1ccc(C)cc1", "growth inhibition": "3.82%"}
{"smiles": "Cc1c(CCO)sc[n+]1CC(=O)OC12CC3CC(CC(C3)C1)C2", "growth inhibition": "7.76%"}
{"smiles": "COc1ccc(OC)c(C(C)NC(=S)Nc2ccc(S(=O)(=O)Nc3ncccn3)cc2)c1", "note": "(stereo not given)", "growth inhibition": "6.82%"}
{"smiles": "Oc1ccc(C2Nc3cccc4cccc(c34)N2)cc1", "growth inhibition": "96.6% (active)"}
{"smiles": "CCCC1CCCCC=CCCCC(=O)OCCN1C(=O)OC(C)(C)C", "note": "(stereo not given)", "growth inhibition": "-29.8% and -2.83%"}
{"smiles": "COC(=O)c1ccccc1-c1ccc(C=NNc2nc(N3CCCC3)nc(N3CCCC3)n2)o1", "growth inhibition": "-8.43%"}
{"smiles": "C=C(C)C(=O)Nc1cccc(C2=NOC3(C2)CC(C(N)=O)N(C(=O)c2ccccc2)C3)c1", "note": "(stereo not given)", "growth inhibition": "0.731%"}
{"smiles": "CC(=NNC(=O)c1ccc(F)cc1)c1ccccn1", "growth inhibition": "-8.87%"}
{"smiles": "Cc1cccc(NC(=O)CSC(N)=O)c1C", "growth inhibition": "8.69%"}
{"smiles": "CN1CCN(C(=O)COc2ccc(C(C)(C)C)cc2Br)CC1", "growth inhibition": "-4.55%"}
{"smiles": "COc1cc(NC(=O)c2ccccc2NS(=O)(=O)c2ccc(Cl)s2)cc(OC)c1", "growth inhibition": "88% (active)"}
{"smiles": "c1ccc2c(C[n+]3csc4ccccc43)cccc2c1", "growth inhibition": "95.1% (active)"}
{"smiles": "CCCC(C#Cc1ccc(N(C)C)cc1)=C1c2ccccc2C(=O)N1c1ccccc1", "growth inhibition": "13.2%"}
{"smiles": "COc1ccc(Cl)cc1NC(=O)CN(C)C(=O)c1cc2ccccc2cc1OC", "growth inhibition": "-3.53%"}
{"smiles": "O=S1(=O)C[C@@H]2N=C(NN=Cc3ccccc3)S[C@@H]2C1", "growth inhibition": "-0.808%"}
{"smiles": "CCC1C/C(=C/c2cccs2)C(=O)/C(=C/c2cccs2)C1", "note": "(stereo not given)", "growth inhibition": "94.7% (active)"}
{"smiles": "Cc1nnc(SCC(=O)Nn2cnnc2)s1", "growth inhibition": "-2.34%"}
{"smiles": "Cc1ccccc1NC(=S)NC(=O)Cc1ccc(Cl)cc1", "growth inhibition": "67%"}
{"smiles": "O=C(NC(=S)Nc1ccccc1N1CCCCC1)c1ccc(F)cc1", "growth inhibition": "59.3%"}
{"smiles": "NC1=NCC(Cc2ccc(O)cc2)N1CCc1cccc(F)c1", "note": "(stereo not given)", "growth inhibition": "4.31% and -0.973%"}
{"smiles": "Oc1ccccc1C1=NN(c2ccccc2)C(c2ccccc2)C1", "note": "(stereo not given)", "growth inhibition": "99.6% (active)"}
{"smiles": "Cc1cccc(OCC(=O)NC2CC(C)(C)NC(C)(C)C2)c1", "growth inhibition": "-2.79%"}
{"smiles": "COc1ccc(C2C3=C(CCCC3=O)N(CC(=O)O)C3=C2C(=O)CCC3)cc1", "growth inhibition": "7.87%"}
{"smiles": "CC[C@@H](C)[C@@H]1CN([C@@H](C)CN2CCC[C@H]2CN2C(N)=NC[C@H]2C(C)C)C(=N)N1CCc1ccc(Cl)c(Cl)c1", "growth inhibition": "100% (active)"}
{"smiles": "COc1ccc(-c2csc3ncnc(N4CCN(S(=O)(=O)c5ccccc5C#N)CC4)c23)cc1", "growth inhibition": "95.8% (active)"}
{"smiles": "CC(=O)c1cnc(-c2ccccc2)s1", "growth inhibition": "-8.03%"}
{"smiles": "N#CC1=C(SCc2ccccc2)NC(=O)C(C#N)C12CCCC2", "note": "(stereo not given)", "growth inhibition": "-2.16%"}
{"smiles": "COc1ccc2c(c1)SC(C)CC2=O", "note": "(stereo not given)", "growth inhibition": "-4.08%"}
{"smiles": "O=C(Nc1nnc(C2COc3ccccc3O2)o1)c1ccc(F)cc1", "note": "(stereo not given)", "growth inhibition": "90.2% (active)"}
{"smiles": "CC(=NNC(=O)c1c(-c2ccccc2Cl)noc1C)c1cccc(NC(=O)C(C)C)c1", "growth inhibition": "-1.85%"}
{"smiles": "C=CCOc1ccc(C(O)=C2C(=O)C(=O)N(CCCOC)C2c2ccc(O)c(OC)c2)cc1", "note": "(stereo not given)", "growth inhibition": "8.37%"}
{"smiles": "C/C(C=NNc1nc(C)cc(=O)[nH]1)=C\\c1ccccc1", "growth inhibition": "-4.37%"}
{"smiles": "O=C(Nc1ccc2ccccc2c1)/C(=C/c1cccc(Br)c1)NC(=O)c1ccco1", "growth inhibition": "-9.2%"}
{"smiles": "C=CCn1c(N=Cc2ccc(OC)cc2)nc2ccccc21", "growth inhibition": "7.61%"}
{"smiles": "CCc1ccc2c(c1)C(=O)C[C@]1(CCCC(C)C1)O2", "note": "(stereo not given in full)", "growth inhibition": "5.31%"}
{"smiles": "CC(=NNC(=O)CNC(=O)C1COc2ccccc2O1)c1ccc([N+](=O)[O-])cc1", "note": "(stereo not given)", "growth inhibition": "0.446%"}
{"smiles": "Cn1c2ccccc2c2cc(C=NNC(=O)c3ccc(N)cc3)ccc21", "growth inhibition": "-2.18%"}
{"smiles": "O=C(NC(=S)NC1CCCCC1)c1ccc(Cl)cc1", "growth inhibition": "82.7%"}
{"smiles": "COc1cccc(C=NNc2ncnc3c2ncn3Cc2ccccc2)c1O", "growth inhibition": "2.15%"}
{"smiles": "Cc1ccc(NC(=S)NN=C2CC(C)(C)Oc3ccc(O)cc32)cc1", "growth inhibition": "-1.6%"}
{"smiles": "O=C(Nc1nnc(-c2ccco2)o1)c1ccc(S(=O)(=O)N2CCOCC2)cc1", "growth inhibition": "11.9%"}
{"smiles": "COc1cc(NS(=O)(=O)c2ccc(NC(=O)c3ccc([N+](=O)[O-])cc3)cc2)ncn1", "growth inhibition": "2.78%"}
{"smiles": "CN1CCN(c2nc(Nc3ccc(O)cc3)nc3ccccc23)CC1", "growth inhibition": "-7.09%"}
{"smiles": "CCCCNC(=S)N(C)N=Cc1c(F)c(F)c(F)c(F)c1F", "growth inhibition": "4.66%"}
{"smiles": "OCc1ccc(-c2ccccc2)c(-c2ccccc2)c1", "growth inhibition": "89.2% (active)"}
{"smiles": "O=C(Nc1nnc(-c2ccccc2)o1)c1cc(-c2cccs2)nc2ccccc12", "growth inhibition": "96.3% (active)"}
{"smiles": "Cc1ccc(S(=O)(=O)N(Cc2cccc([N+](=O)[O-])c2)C(=O)N2CCN(C)CC2)cc1", "growth inhibition": "2.43%"}
{"smiles": "COc1ccc(CS(=O)/C(Cl)=C(/Cl)C(=O)Nc2ccc(OC)nc2)cc1", "note": "(stereo not given)", "growth inhibition": "15.9%"}
{"smiles": "COc1ccc(CNC(=O)Cc2ccc(-c3ccccc3)cc2)cc1OC", "growth inhibition": "-1.11%"}
{"smiles": "COC(=O)C1=C(c2ccc3ccccc3c2)CC2CCC1N2C(=O)NCc1ccc(F)cc1", "note": "(stereo not given)", "growth inhibition": "12%"}
{"smiles": "Cc1ccc(N2C(=O)C3N=NN(CC(=O)N4N=C(c5cccc6ccccc56)CC4c4ccccc4)C3C2=O)cc1", "note": "(stereo not given)", "growth inhibition": "-14.5%"}
{"smiles": "O=c1c2ccccc2nc(-c2ccco2)n1-c1ccc(Br)cn1", "growth inhibition": "11.8%"}
{"smiles": "NC(=O)N1CCCC1C(=O)Nc1ccc(Cl)c(Cl)c1", "note": "(stereo not given)", "growth inhibition": "3.8%"}
{"smiles": "COc1ccccc1CN(C)C(=O)c1cc2ccccc2o1", "growth inhibition": "9.31%"}
